This note sets out measurements from the supplement of paper PMC8728848.

The entries come from a sample that favours the strongest signals as a whole.

Experiment in all cases: glycan array binding signal (z-score within array); higher = stronger binding
Common to all, as to details: glycan notation: IUPAC condensed, linker removed

The target in one assay is GalNAc(b1-4)GlcNAc. The essentials:
(§1)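 The binding signal is a Z-score computed within each array and averaged over linkers. Arrays of the same protein sequence at different concentrations or buffers were also averaged together. Data originate from 3228 arrays in the Consortium for Functional Glycomics database, kept only where the protein sequence was available.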

The target in the next assay is GlcA(b1-3)GlcNAc. The gist of the method:
as §1

In assay [1] the target is GlcNAc(a1-3)Gal(b1-4)GlcNAc. The gist of the method:
as §1

The target in assay [2] is GlcNAc(b1-3)Gal(b1-4)GlcNAc(b1-3)Gal(b1-4)GlcNAc(b1-2)Man(a1-3)[GlcNAc(b1-3)Gal(b1-4)GlcNAc(b1-3)Gal(b1-4)GlcNAc(b1-2)Man(a1-6)]Man(b1-4)GlcNAc(b1-4)GlcNAc. The gist of the method: as §1
The target of assay [3] is GlcNAc(b1-3)Gal(b1-4)GlcNAc(b1-3)Gal(b1-4)GlcNAc(b1-3)Gal(b1-4)GlcNAc(b1-2)Man(a1-3)[GlcNAc(b1-3)Gal(b1-4)GlcNAc(b1-3)Gal(b1-4)GlcNAc(b1-3)Gal(b1-4)GlcNAc(b1-2)Man(a1-6)]Man(b1-4)GlcNAc(b1-4)GlcNAc. The essentials:
as §1

The target in assay [4] is GlcNAc(b1-4)[GlcNAc(b1-6)]GalNAc. The gist of the method: as §1
The target of the next assay is GlcNAc(b1-6)GalNAc. The essentials: as §1
In assay [5] the target is Neu5Ac(a2-3)Gal(b1-3)GlcNAc(b1-2)Man(a1-3)[GlcNAc(b1-4)][Neu5Ac(a2-3)Gal(b1-3)GlcNAc(b1-2)Man(a1-6)]Man(b1-4)GlcNAc(b1-4)GlcNAc. The essentials: as §1
The target of assay [6] is Neu5Ac(a2-3)Gal(b1-4)GlcNAc(b1-2)[Neu5Ac(a2-3)Gal(b1-4)GlcNAc(b1-6)]Man(a1-6)[Neu5Ac(a2-3)Gal(b1-4)GlcNAc(b1-2)Man(a1-3)][GlcNAc(b1-4)]Man(b1-4)GlcNAc(b1-4)GlcNAc. The essentials:
as §1

Assay [7] has as its target Neu5Ac(a2-3)Gal(b1-4)GlcNAc(b1-3)Gal(b1-4)GlcNAc(b1-3)Gal(b1-4)GlcNAc. The gist of the method:
as §1

In assay [8] the target is Neu5Ac(a2-3)Gal(b1-4)GlcNAc(b1-3)Gal(b1-4)[Fuc(a1-3)]GlcNAc. The gist of the method:
as §1

Assay [9] has as its target Neu5Ac(a2-3)Gal(b1-4)[Fuc(a1-3)]GlcNAc(b1-6)[Neu5Ac(a2-3)Gal(b1-3)]GalNAc. The gist of the method:
as §1

Assay [10] concerns the target Neu5Ac(a2-3)[GalNAc(b1-4)]Gal(b1-4)GlcNAc. The essentials: as §1
In assay [11] the target is Neu5Ac(a2-6)Gal(b1-4)GlcNAc(b1-2)Man(a1-3)[Neu5Ac(a2-6)Gal(b1-4)GlcNAc(b1-2)Man(a1-6)]Man(b1-4)GlcNAc(b1-4)GlcNAc. The gist of the method:
as §1

In assay [12] the target is Neu5Ac(b2-6)Gal(b1-4)GlcNAc. The essentials: as §1
In assay [13] the target is Neu5Ac9Ac(a2-6)Gal(b1-4)GlcNAc. The essentials:
as §1

B1: AT3G09350(27) (Arabidopsis thaliana), Q84J81 (protein)
chain: MAKDGPNWDGLLKWSLSHADGTRPTRQLSEEDRKWFMEAMQSQTVDVVKRMKEITLVMQTPEQVLVEHGVTPEDIQDLLDELQEHVESIDMANDLHSIGGLVPLLSFLKNSHANIRAKAADVVSTIVQNNPRSQELVMETNALESLLSNFTSDTDIHARTQALGAISSLIRHNKPGVTAFKLANGYAGLRDALASDSVRFQRKALNLLQYLLQEDDSDRSIATGLGFPRVMMHLASSDDAEIREAALRGLLELSREKNDGSSSIDKSDEKLRQLLEERIKGITLMSQEDLETVKEERQLVDLLWSICYNEPSSLREKGLVVLPGEDALPPDVASKLFEPPLRASAANRNATEKKDEPMKLLGP
For the molecule B1, the “glycan array binding signal (z-score)” value with GalNAc(b1-4)GlcNAc was 7.59; with GlcA(b1-3)GlcNAc, -0.957; in [1], -0.46; in [2], 0.28; in assay [3], 0.057; in assay [4], -0.008. Besides, the “glycan array binding signal (z-score)” value was 0.847 with GlcNAc(b1-6)GalNAc; -0.8 in assay [5]; -0.435 in assay [6]; 0.446 in assay [7]; -0.305 in assay [8]; 0.415 in assay [9]. Moreover, the “glycan array binding signal (z-score)” value in [10] was -0.121; in assay [11], 0.535; in assay [12], 0.639; in [13], -0.732.
